These results are taken from PubChem BioAssay (NCI).

What all share (experiment): NCI-60 one-dose screen, 48 h (100 = growth as untreated, 0 = no growth, -100 = all killed)
What all share (settings): 10 µM

For assay [1], the system named is K-562 leukemia.
The test system of assay [2] is MALME-3M melanoma.
The test system of assay [3] is MDA-MB-231 breast.
For assay [4], the system named is RXF 393 renal.
The test system of assay [5] is SF-268 CNS.
In assay [6] the test system is SF-295 CNS.
Assay [7] relates to SF-539 CNS.
In assay [8] the test system is UACC-257 melanoma.
Assay [9] relates to M14 melanoma.
Assay [10] has as its system HCT-15 colon.
Assay [11] concerns HT29 colon.
The subject of assay [12] is SNB-75 CNS.
The subject of assay [13] is SNB-19 CNS.
In assay [14] the test system is PC-3 prostate.
Assay [15] deals with SK-MEL-5 melanoma.
Assay [16] deals with UACC-62 melanoma.
Assay [17] concerns LOX IMVI melanoma.
Assay [18] concerns SK-MEL-28 melanoma.
The test system of assay [19] is SK-MEL-2 melanoma.
Assay [20] concerns U251 CNS.

This is part of a sample that, as a whole, favours compounds with a hit. Of some 83,000 tested, about 20% had one in any assay.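 The test compound was applied at a single concentration to cells in 96-well plates for 48 hours, and percent growth was recorded.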 Values without a mark were called inactive. The source made the active and inactive calls. How the source made its calls: active means growth percent below 10; inactive means the rest.

Consider `COc1cc(NC(=O)CCSc2nc3ccc(Cl)cc3c(=O)n2Cc2ccccc2)cc(OC)c1OC`, for which the growth in assay [1] was 67.1%; in [2] it was 84.3%; in assay [3] it was 51.2%; in [4], 57.2%; in assay [5] it was 95.1%; in assay [6], 66.2%. In addition, the growth in [7] is 26.8%; in assay [8], 61%; in [9], 75.2%; in assay [10], 72.5%; in assay [11], 76.2%; in [12], 36.6%. In addition, the growth in assay [13] is 92.1%; in [14], 43.4%; in assay [15] it was 74.8%; in [16] it was 53.4%; in assay [17], 91.1%; in [18], 70.7%. Moreover, in [19], the growth is 73.7%.

`CC(C)(Cl)CCC1=C(Cl)C(=O)c2ccccc2C1=O`: the growth is -20% (active) in assay [1]; 128% in assay [2]; 34.1% in assay [3]; 28.8% in [4]; 65.7% in assay [5]; 105% in [6]. Moreover, the growth was 37.4% in [7]; 39.2% in assay [8]; 63.9% in [9]; 22.7% in assay [10]; 115% in assay [11]; 30.7% in [12]. Besides, the growth in assay [13] is 89%; in assay [20], 49.9%; in [14], 32.8%; in assay [15] it was -34.8% (active); in assay [17] it was 20.6%; in [18], 56.9%. Also, in assay [19], the growth is 79.1%.

With `Clc1ccc(-c2cn(-c3ccccc3)c(-c3ccccc3)n2)c(Cl)c1`, the growth in [1] was 24.8%; in [2] it was -43.3% (active); in assay [3] it was -11.7% (active); in assay [4], 41.3%; in assay [5] it was -26.7% (active); in assay [6], 19.5%. The growth in assay [7] was -22.2% (active); in assay [8] it was 52.2%; in assay [9], 16.7%; in assay [10], -71.4% (active); in assay [11], -100% (active); in [12], -83.3% (active). Further, the growth in assay [20] was -100% (active); in assay [14], -98.3% (active); in assay [15] it was 68.1%; in assay [16] it was 37%; in assay [17], -76.3% (active); in assay [18], 6.05% (active).

As for `C#Cc1ccc(-n2c(/C=C/c3ccc(O)cc3)nc3ncccc3c2=O)cc1`, the growth in assay [1] was 25%; in assay [2] it was 39.1%; in assay [3] it was 85.2%; in assay [4], -7.96% (active); in assay [5], 53.8%; in assay [6] it was 31.8%. In addition, the growth is 31.7% in [7]; 36.5% in assay [8]; 43.1% in assay [9]; 53.6% in assay [10]; 109% in assay [11]; -1.11% (active) in [12]. The growth is 82% in assay [13]; 62.5% in [20]; 65.3% in assay [14]; 22.3% in assay [15]; 55.5% in assay [17]; 19.9% in assay [19].

Regarding `COc1ccc(-c2cc(/C=C3\C(=O)Nc4ccc(OC)cc43)[nH]n2)cc1`, the growth in [1] was 15.6%; in assay [2], 35.1%; in assay [3], 59.2%; in assay [4] it was 48%; in [5] it was 42%; in assay [6], 1.93% (active). Moreover, the growth is 24.8% in assay [7]; 68.8% in assay [8]; 35.7% in assay [9]; 22.8% in [10]; 3.87% (active) in assay [11]; -18.7% (active) in [12]. The growth in [13] was 62.1%; in [14], 15.8%; in [15], 31%; in assay [16] it was 39.4%; in assay [17], 40.3%; in [18], 57%. Besides, the growth in assay [19] is 23.4%.

With `Clc1ccc(Sc2nc(NC3CC3)nc(Sc3ccc(Cl)cc3)n2)cc1`, the growth in assay [1] was 75.2%; in assay [2] it was 80.7%; in assay [3] it was 81.1%; in assay [4], 79.1%; in [5], 79.3%; in [6], 67.4%. Moreover, the growth in assay [7] was 95%; in assay [8], 89.6%; in [9], 86.2%; in [10], 71.3%; in assay [11] it was 48.8%; in assay [12] it was 92%. The growth in [13] was 105%; in [14] it was 46.8%; in assay [15], 87.9%; in [16] it was 82.2%; in assay [17] it was 91.3%; in [18] it was 87.5%.

As for `COc1ccc(C2=NN(C(=O)c3ccc(S(C)(=O)=O)cc3)C(c3ccc(OC)c(OC)c3)C2)c(OC)c1` (configuration not stated), the growth was 77.2% in assay [1]; 113% in assay [2]; 95.2% in [3]; 105% in assay [4]; 89% in assay [5]; 98.7% in assay [6]. Further, the growth in assay [7] is 102%; in assay [8] it was 92.2%; in [9], 103%; in assay [10] it was 99.4%; in assay [11] it was 103%; in assay [12], 94%. For the same compound, the growth in [13] is 99.1%; in assay [14], 90.9%; in assay [15] it was 90%; in assay [17], 103%; in assay [18], 112%.

In the case of `COc1ccc(-n2c(SCc3cc(OC)c(OC)c(OC)c3)nc3ccc(C)cc3c2=O)cc1`, the growth is 16.9% in [1]; 59.7% in [2]; 59.8% in assay [3]; 52.8% in assay [4]; 80.6% in [5]; 51.4% in assay [6]. In addition, the growth in assay [7] was 77.7%; in assay [8] it was 77.3%; in [9] it was 53.8%; in [10], 33.6%; in assay [11], 21.9%; in assay [12], 44.4%. The growth in [13] is 83.7%; in assay [20], 69.1%; in [14], 75%; in assay [15] it was 54.9%; in [17], 63%; in assay [18] it was 74%. Also, the growth in assay [19] was 64.8%.
